Here are results for ten molecules from the supplement of paper PMC4022240.

± gives the standard deviation.

What all share (test): peptide microarray binding signal (635 nm), min-max normalized on array (fraction of array maximum); higher = stronger binding
Details in all cases: peptide region: H3 20-32

In assay [1] the target is T1, HaloTag-ATRX ADD domain (163-292).
T1 chain: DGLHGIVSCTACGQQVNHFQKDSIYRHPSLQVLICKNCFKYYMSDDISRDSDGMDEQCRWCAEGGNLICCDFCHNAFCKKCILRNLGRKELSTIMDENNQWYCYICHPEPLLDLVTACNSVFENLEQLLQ
The method, boiled down:
(§1)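 Binding signal is the mean intensity of triplicate spots, min-max scaled within each library. Histone 13-mer peptide–cellulose conjugates were spotted in triplicate on nitrocellulose with a Cy3 tracer and blocked overnight at 4°C. Probing lasted 1 h at 4°C, either with biotin-labelled HaloTag reader fusions (10 nM to 1 μM) and streptavidin-Alexa Fluor 647 or with rabbit histone antibodies (1:10,000 to 1:2,000) and anti-rabbit Alexa 647. An Axon GenePix 4000B read signal at 635 nm and misprints at 532 nm.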

The target in assay [2] is HaloTag-ING2 PHD (mouse Ing2 200-280). The method, boiled down: as §1
The target of assay [3] is anti-H3K4me3 antibody ab8580. The method, boiled down: as §1
Assay [4] addresses anti-H3K9me3 antibody ab8898. In outline:
as §1

The mark [5] stands for this setting: peptide modifications: H3R26me1 H3K27me2, binder concentration: 1:2,000 dilution.
Where [6] appears, read: peptide modifications: H3R26me1 H3K27me2, binder concentration: 1:10,000 dilution.
The mark [7] stands for this setting: peptide modifications: H3R26cit, binder concentration: 1:2,000 dilution.
Setting [8] is: peptide modifications: H3R26cit, binder concentration: 1:10,000 dilution.
Setting [9] is: peptide modifications: H3R26me1 H3K27me1, binder concentration: 1:2,000 dilution.
Setting [10] is: peptide modifications: H3R26me1 H3K27me1, binder concentration: 1:10,000 dilution.
The mark [11] stands for this setting: peptide modifications: H3R26me1, binder concentration: 1:2,000 dilution.
Where [12] appears, read: peptide modifications: H3R26me1, binder concentration: 1:10,000 dilution.
[13] abbreviates: peptide modifications: H3K27ac H3S28ph, binder concentration: 1:2,000 dilution.
The mark [14] stands for this setting: peptide modifications: H3K27ac H3S28ph, binder concentration: 1:10,000 dilution.
Where [15] appears, read: peptide modifications: H3R26cit H3K27me2, binder concentration: 1:2,000 dilution.
Setting [16] is: peptide modifications: H3R26cit H3K27me2, binder concentration: 1:10,000 dilution.
The mark [17] stands for this setting: peptide modifications: H3K27me2, binder concentration: 1:2,000 dilution.
[18] abbreviates: peptide modifications: H3K27me2, binder concentration: 1:10,000 dilution.
The mark [19] stands for this setting: peptide modifications: H3K27me2 H3S28ph, binder concentration: 1:2,000 dilution.
Where [20] appears, read: peptide modifications: H3K27me2 H3S28ph, binder concentration: 1:10,000 dilution.
Setting [21] is: peptide modifications: H3R26cit H3K27me3, binder concentration: 1:2,000 dilution.
[22] abbreviates: peptide modifications: H3R26cit H3K27me3, binder concentration: 1:10,000 dilution.
Where [23] appears, read: peptide modifications: H3K27me1, binder concentration: 1:2,000 dilution.
Setting [24] is: peptide modifications: H3K27me1, binder concentration: 1:10,000 dilution.

As to LATKAARKSAPAT [H3 20-32 L A T K A A Rme Kme2 S A P A T], the “peptide microarray binding signal” value in assay [1] (peptide modifications: H3R26me1 H3K27me2, binder concentration: 50 nM) came to 0.00392 ± 0.00013; in assay [1] (peptide modifications: H3R26me1 H3K27me2, binder concentration: 500 nM), 0.002619 ± 2.1e-05; in assay [2] (peptide modifications: H3R26me1 H3K27me2, binder concentration: 10 nM) it was 0.00483 ± 0.00013; in assay [2] (peptide modifications: H3R26me1 H3K27me2, binder concentration: 100 nM) it was 0.00517 ± 7.1e-05; in assay [3] (setting [5]) it was 0.00176; in assay [3] (setting [6]) it was 0.00194. Besides, the “peptide microarray binding signal” value in assay [4] (setting [5]) worked out at 0.00106 ± 2.2e-05; in assay [4] (setting [6]) it was 0.001211 ± 1.2e-05.
Take LATKAARKSAPAT [H3 20-32 L A T K A A Rcit K S A P A T]: the “peptide microarray binding signal” value in assay [1] (peptide modifications: H3R26cit, binder concentration: 50 nM) was 0.00411 ± 8.3e-05; in assay [1] (peptide modifications: H3R26cit, binder concentration: 500 nM), 0.00633 ± 0.00025; in assay [2] (peptide modifications: H3R26cit, binder concentration: 10 nM) it was 0.00824 ± 0.00018; in assay [2] (peptide modifications: H3R26cit, binder concentration: 100 nM), 0.0125 ± 0.00034; in assay [3] (setting [7]), 0.00296 ± 0.00035; in assay [3] (setting [8]) it was 0.00285 ± 6.5e-05. Besides, the “peptide microarray binding signal” value amounted to 0.00168 ± 3.3e-05 in assay [4] (setting [7]) and 0.00138 ± 1.4e-05 in assay [4] (setting [8]).
With LATKAARKSAPAT [H3 20-32 L A T K A A Rme Kme S A P A T], the “peptide microarray binding signal” value in assay [1] (peptide modifications: H3R26me1 H3K27me1, binder concentration: 50 nM) amounted to 0.00489 ± 4.8e-05; in assay [1] (peptide modifications: H3R26me1 H3K27me1, binder concentration: 500 nM) it was 0.00657 ± 0.0021; in assay [2] (peptide modifications: H3R26me1 H3K27me1, binder concentration: 10 nM), 0.00794; in assay [2] (peptide modifications: H3R26me1 H3K27me1, binder concentration: 100 nM), 0.0109 ± 0.00039; in assay [3] (setting [9]), 0.00355 ± 0.00035; in assay [3] (setting [10]) it was 0.00474 ± 0.00018. Further, the “peptide microarray binding signal” value in assay [4] (setting [9]) came out at 0.0024 ± 8.4e-05; in assay [4] (setting [10]), 0.001557 ± 1.5e-05.
For LATKAARKSAPAT [H3 20-32 L A T K A A Rme K S A P A T], the “peptide microarray binding signal” value in assay [1] (peptide modifications: H3R26me1, binder concentration: 50 nM) was determined as 0.00408 ± 8.9e-05; in assay [1] (peptide modifications: H3R26me1, binder concentration: 500 nM), 0.006381 ± 3.8e-05; in assay [2] (peptide modifications: H3R26me1, binder concentration: 10 nM) it was 0.00824 ± 0.00019; in assay [2] (peptide modifications: H3R26me1, binder concentration: 100 nM) it was 0.0116 ± 0.00028; in assay [3] (setting [11]), 0.00342 ± 0.0002; in assay [3] (setting [12]), 0.00325 ± 0.00018. Besides, the entries for the “peptide microarray binding signal” value in assay [4] (setting [11]) and in assay [4] (setting [12]) were 0.00187 ± 4.7e-05 and 0.00161 ± 3.1e-05, respectively.
Take LATKAARKSAPAT [H3 20-32 L A T K A A R Kac Sph A P A T]: the “peptide microarray binding signal” value was determined as 0.00903 ± 0.00081 in assay [1] (peptide modifications: H3K27ac H3S28ph, binder concentration: 50 nM); 0.0153 ± 0.0002 in assay [1] (peptide modifications: H3K27ac H3S28ph, binder concentration: 500 nM); 0.0221 ± 0.0015 in assay [2] (peptide modifications: H3K27ac H3S28ph, binder concentration: 10 nM); 0.0405 ± 0.0074 in assay [2] (peptide modifications: H3K27ac H3S28ph, binder concentration: 100 nM); 0.00951 ± 0.0017 in assay [3] (setting [13]); 0.0101 ± 0.0017 in assay [3] (setting [14]). Also, the “peptide microarray binding signal” value in assay [4] (setting [13]) worked out at 0.00536 ± 0.0021; in assay [4] (setting [14]), 0.00277 ± 6.4e-05.
In the case of LATKAARKSAPAT [H3 20-32 L A T K A A Rcit Kme2 S A P A T], the “peptide microarray binding signal” value in assay [1] (peptide modifications: H3R26cit H3K27me2, binder concentration: 50 nM) is 0.00414 ± 5.8e-05; in assay [1] (peptide modifications: H3R26cit H3K27me2, binder concentration: 500 nM), 0.00333 ± 0.00011; in assay [2] (peptide modifications: H3R26cit H3K27me2, binder concentration: 10 nM), 0.00692 ± 0.00014; in assay [2] (peptide modifications: H3R26cit H3K27me2, binder concentration: 100 nM) it was 0.00843 ± 0.00034; in assay [3] (setting [15]), 0.00262 ± 0.00016; in assay [3] (setting [16]), 0.00314 ± 4.6e-05. In addition, the “peptide microarray binding signal” value in assay [4] (setting [15]) came out at 0.00196 ± 6.8e-05; in assay [4] (setting [16]) it was 0.00167 ± 4.8e-05.
For the molecule LATKAARKSAPAT [H3 20-32 L A T K A A R Kme2 S A P A T], the “peptide microarray binding signal” value amounted to 0.00292 ± 6.9e-05 in assay [1] (peptide modifications: H3K27me2, binder concentration: 50 nM); 0.003238 ± 2.5e-05 in assay [1] (peptide modifications: H3K27me2, binder concentration: 500 nM); 0.00567 ± 0.00012 in assay [2] (peptide modifications: H3K27me2, binder concentration: 10 nM); 0.00581 ± 0.00013 in assay [2] (peptide modifications: H3K27me2, binder concentration: 100 nM); 0.00193 ± 6.9e-05 in assay [3] (setting [17]); 0.00205 ± 3.8e-05 in assay [3] (setting [18]). For the same molecule, the “peptide microarray binding signal” value in assay [4] (setting [17]) amounted to 0.00153 ± 0.00012; in assay [4] (setting [18]) it was 0.00144 ± 3.7e-05.
For LATKAARKSAPAT [H3 20-32 L A T K A A R Kme2 Sph A P A T], the “peptide microarray binding signal” value amounted to 0.00527 ± 0.00024 in assay [1] (peptide modifications: H3K27me2 H3S28ph, binder concentration: 50 nM); 0.0144 ± 0.00043 in assay [1] (peptide modifications: H3K27me2 H3S28ph, binder concentration: 500 nM); 0.0156 ± 0.00093 in assay [2] (peptide modifications: H3K27me2 H3S28ph, binder concentration: 10 nM); 0.0272 ± 0.0025 in assay [2] (peptide modifications: H3K27me2 H3S28ph, binder concentration: 100 nM); 0.00985 ± 0.00073 in assay [3] (setting [19]); 0.00508 ± 0.00053 in assay [3] (setting [20]). Besides, the entries for the “peptide microarray binding signal” value in assay [4] (setting [19]) and in assay [4] (setting [20]) were 0.00619 ± 0.0012 and 0.0129 ± 0.0067, respectively.
Take LATKAARKSAPAT [H3 20-32 L A T K A A Rcit Kme3 S A P A T]: the “peptide microarray binding signal” value is 0.00564 ± 0.00031 in assay [1] (peptide modifications: H3R26cit H3K27me3, binder concentration: 50 nM); 0.00676 ± 0.00027 in assay [1] (peptide modifications: H3R26cit H3K27me3, binder concentration: 500 nM); 0.0135 ± 0.00085 in assay [2] (peptide modifications: H3R26cit H3K27me3, binder concentration: 10 nM); 0.0188 ± 0.00063 in assay [2] (peptide modifications: H3R26cit H3K27me3, binder concentration: 100 nM); 0.0286 ± 0.0025 in assay [3] (setting [21]); 0.0204 ± 0.00089 in assay [3] (setting [22]). In addition, the entries for the “peptide microarray binding signal” value in assay [4] (setting [21]) and in assay [4] (setting [22]) were 0.0791 ± 0.0015 and 0.05 ± 0.006, respectively.
For the molecule LATKAARKSAPAT [H3 20-32 L A T K A A R Kme S A P A T], the “peptide microarray binding signal” value in assay [1] (peptide modifications: H3K27me1, binder concentration: 50 nM) came to 0.00455 ± 9.6e-05; in assay [1] (peptide modifications: H3K27me1, binder concentration: 500 nM), 0.00714 ± 0.00042; in assay [2] (peptide modifications: H3K27me1, binder concentration: 10 nM), 0.00961 ± 0.00022; in assay [2] (peptide modifications: H3K27me1, binder concentration: 100 nM), 0.0148 ± 0.00019; in assay [3] (setting [23]), 0.00402 ± 0.00028; in assay [3] (setting [24]) it was 0.00405 ± 0.00025. Further, the figures for the “peptide microarray binding signal” value in assay [4] (setting [23]) and in assay [4] (setting [24]) were 0.00231 ± 0.00014 and 0.00208 ± 3.9e-05, respectively.
